Results filed as inconclusive are left out. Entries that show only a call come without a potency. Active and inactive are the calls of the source. Unless noted, calls come from the whole dose curve; as a rule, active = well fitted curve in the direction sought with a large enough effect in the repeat runs; inconclusive = weak or mixed curves; inactive = no such curve, though single readings can be large; an effect the other way counts as inactive or inconclusive.
How the values were obtained:
[1] = target: Peroxisome proliferator-activated receptor delta (Homo sapiens) (UniProt Q03181); assay: qHTS assay to identify small molecule agonists of the peroxisome proliferator-activated receptor delta (PPARd) signaling pathway (AID 743212; calls by dose curve)
In short: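 Steps: seed PPARd-bla HEK293H cells; incubate 5 h, 37 C, 5% CO2; add compounds in DMSO; incubate, 37 C; add LiveBLAzer B/G FRET substrate; hold 2 h at room temperature; measure fluorescence.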

[2] = target: Peroxisome proliferator-activated receptor delta (Homo sapiens) (UniProt Q03181); assay: qHTS assay to identify small molecule antagonists of the peroxisome proliferator-activated receptor delta (PPARd) signaling pathway (AID 743215; active = well fitted inhibition curve with a large enough effect in the signal ratio in the repeat runs, not every such curve was filed as active; the % refers to the signal ratio;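 note: cells stimulated with agonist L165041 at 300 nM final during compound exposure; series mostly up to about 62 µM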)
In short: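 Cells: HEK293H with a UAS-driven beta-lactamase reporter responsive to PPARd. Compounds were co-added with L165041 (300 nM, final) and incubated 17 h at 37 C before a 2 h room-temperature FRET substrate step and fluorescence reading.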

[3] = qHTS assay to identify small molecule antagonists of the farnesoid-X-receptor (FXR) signaling pathway - cell viability counter screen (AID 743221; active = well fitted cell-killing curve with a large enough effect in the repeat runs, not every such curve was filed as active; note: nearly all actives have a fitted effect of over 50% in size)
In short: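 GeneBLAzer FXR-UAS-bla HEK 293T cells, compound plus chenodeoxycholic acid (50 uM final), 16 h at 37 C. CellTiter-Glo added to the same wells after the beta-lactamase read; luminescence read after 30 min at room temperature as viability.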

[4] = qHTS assay to identify small molecule agonists of the NFkB signaling pathway (AID 1159509; active = well fitted curve in the direction sought with a large enough effect in the signal ratio in the repeat runs, not every such curve was filed as active; the % refers to the signal ratio; note: series mostly up to about 61 µM)
In short: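 Beta-lactamase reporter assay run in quantitative high-throughput format on an NF-kB-responsive ME-180 line, with 5 hr compound treatment and a FRET-based blue/green fluorescence readout.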

[5] = qHTS assay to identify small molecule agonists of the NFkB signaling pathway - cell viability counter screen (AID 1159515; calls by dose curve; note: series mostly up to about 61 µM; nearly all actives have a fitted effect of over 55% in size)
In short: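 Cells are seeded (2,000 NFkB-bla ME-180 per well), rested overnight, and dosed with DMSO-dissolved compounds for 5 hr at 37 C. Viability is then read by CellTiter-Glo luminescence after 30 min at room temperature.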

[6] = qHTS assay to identify small molecule agonists of the endoplasmic reticulum stress response signaling pathway - cell viability counter screen (AID 1159517; calls by dose curve;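 note: HeLa cells carrying an ER stress response element beta-lactamase reporter; series mostly up to about 61 µM; nearly all actives have a fitted effect of over 50% in size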)
In short: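 After overnight attachment, ESRE-bla HeLa cells were treated with Tox21 library compounds for 5 hr. CellTiter-Glo luminescence, read 30 min post-addition at room temperature, reported viability.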

[7] = qHTS assay to identify small molecule antagonists of the retinoid-related orphan receptor gamma (ROR-gamma) signaling pathway - cell viability counter screen (AID 1159520); note: nearly all actives have a fitted effect of over 50% in size
In short: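 Cytotoxicity was read from cellular ATP (CellTiter-Glo luminescence) after 16 hr at 37 C with 1 uM doxycycline induction. The inducer was added 2 hr after compound transfer to Tet-on ROR gamma CHO cells.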

[8] = qHTS assay to identify small molecule agonists of the peroxisome proliferator-activated receptor delta (PPARd) signaling pathway - cell viability counter screen (AID 743211); note: nearly all actives have a fitted effect of over 55% in size; note: potency is the fitted concentration of half-maximal effect
In short: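 PPARd-bla HEK293H cells (3000/well) were pre-incubated 5 h at 37 C, then exposed to compound for 17 h at 37 C. After 2 h with LiveBLAzer substrate, CellTiter-Glo was added to the same wells; luminescence read after 30 min at room temperature.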

[9] = qHTS assay to identify small molecule antagonists of the peroxisome proliferator-activated receptor delta (PPARd) signaling pathway - cell viability counter screen (AID 743213); note: nearly all actives have a fitted effect of over 50% in size; note: potency is the fitted concentration of half-maximal effect
In short: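 Same-well viability: cells pre-incubated 5 h, dosed with compound plus 300 nM L165041, kept 17 h at 37 C, FRET substrate 2 h RT, then CellTiter-Glo 30 min RT and luminescence.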

[10] = qHTS assay to identify small molecule agonists of the farnesoid-X-receptor (FXR) signaling pathway - cell viability counter screen (AID 743218); note: nearly all actives have a fitted effect of over 45% in size
In short: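 Cells were seeded, left 5 h at 37 C and 5% CO2, then dosed with compound in DMSO for 16 h. After the beta-lactamase FRET read, CellTiter-Glo was added and luminescence measured 30 min later.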

[11] = target: Vitamin D3 receptor (Homo sapiens) (UniProt P11473); assay: qHTS assay to identify small molecule agonists of the vitamin D receptor (VDR) signaling pathway (AID 743222; calls by dose curve)
In short: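 Cells carrying a VDR-driven beta-lactamase reporter are seeded at 2,000 per well and rested 4 h. Compounds in DMSO are added for 16 h at 37C, and FRET substrate fluorescence is measured after 2 h at room temperature.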

[12] = target: Vitamin D3 receptor (Homo sapiens) (UniProt P11473); assay: qHTS assay to identify small molecule antagonists of the vitamin D receptor (VDR) signaling pathway (AID 743223; active = well fitted inhibition curve with a large enough effect in the signal ratio in the repeat runs, not every such curve was filed as active; the % refers to the signal ratio; note: potency is the fitted concentration of half-maximal effect)
In short: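 VDR-bla cells were treated with compound plus 3 nM final 1alpha,25-dihydroxyvitamin D3 for 16 h at 37C. Beta-lactamase reporter read by B/G FRET substrate fluorescence after 2 h at room temperature. qHTS format.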

[13] = qHTS assay to identify small molecule agonists of the vitamin D receptor (VDR) signaling pathway - cell viability counter screen (AID 743224)
In short: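 Cells: VDR-bla, 2,000/well, settled 4 h. Treatment: compounds in DMSO, 16 h, 37C/5% CO2. Readout: CellTiter-Glo luminescence after 30 min RT.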

[14] = qHTS assay to identify small molecule antagonists of the vitamin D receptor (VDR) signaling pathway - cell viability counter screen (AID 743225); note: nearly all actives have a fitted effect of over 50% in size; note: potency is the fitted concentration of half-maximal effect
In short: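 VDR-UAS-bla HEK 293T cells were plated and incubated 4 h at 37C, then dosed with compound plus 3 nM (final) 1-alpha,25-dihydroxyvitamin D3 for 16 h. After the 2 h beta-lactamase read, viability in the same wells was read as CellTiter-Glo luminescence after 30 min at room temperature.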

[15] = target: Nuclear receptor ROR-gamma (Homo sapiens) (UniProt P51449); assay: qHTS assay to identify small molecule antagonists of the retinoid-related orphan receptor gamma (ROR-gamma) signaling pathway (AID 1159521; note: nearly all actives have a fitted effect of over 50% in size; note: potency is the fitted concentration of half-maximal effect)
In short: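 Tet-on ROR-gamma CHO cells with ROR response element-luciferase reporter; compounds added 2 hr before 1 uM doxycycline induction, then 16 hr at 37 C. Antagonism scored as decreased ONE-Glo luminescence.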

[16] = qHTS assay to identify small molecule agonists of the AP-1 signaling pathway - cell viability counter screen (AID 1159525; calls by dose curve; note: nearly all actives have a fitted effect of over 55% in size)
In short: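 Intracellular ATP by Cell Titer Glo luminescence (30 min, RT) in the same ME-180 AP-1-bla wells after the 5 h compound exposure at 37 °C. Normalised to tetra n-octyl ammonium bromide and DMSO controls.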

[17] = qHTS assay to identify small molecule agonists of the AP-1 signaling pathway (AID 1159526; calls by dose curve)
[18] = target: Bile acid receptor (Homo sapiens) (UniProt Q96RI1); assay: qHTS assay to identify small molecule antagonists of the farnesoid-X-receptor (FXR) signaling pathway (AID 743217; active = well fitted inhibition curve with a large enough effect in the signal ratio in the repeat runs, not every such curve was filed as active; the % refers to the signal ratio)
In short: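 Cells carrying a UAS-driven beta-lactamase reporter (GeneBLAzer FXR-UAS-bla HEK 293T) were plated and rested 5 h at 37 °C. Compounds in DMSO were added alongside chenodeoxycholic acid agonist at 50 uM final and left 16 h at 37 °C before FRET substrate readout.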

[19] = target: Bile acid receptor (Homo sapiens) (UniProt Q96RI1); assay: qHTS assay to identify small molecule agonists of the farnesoid-X-receptor (FXR) signaling pathway (AID 743220; active = well fitted activation curve with a large enough effect in the signal ratio in the repeat runs, not every such curve was filed as active; the % refers to the signal ratio)
In short: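 FXR-UAS-bla HEK 293T cells carrying a UAS-driven beta-lactamase reporter were plated for 5 h at 37C/5% CO2, then exposed to DMSO-dissolved Tox21 10K compounds for 16 h at 37C. A LiveBLAzer B/G FRET substrate was loaded for 2 h at room temperature before fluorescence reading.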

[20] = qHTS assay to identify small molecule agonists of the endoplasmic reticulum stress response signaling pathway (AID 1159516; active = well fitted activation curve with a large enough effect in the signal ratio in the repeat runs, not every such curve was filed as active; the % refers to the signal ratio)
In short: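 Cells are seeded at 1,500 per well and incubated overnight. Compounds in DMSO are added for 5 hr at 37 C, then beta-lactamase FRET substrate for 2 hr at room temperature, and fluorescence at 460 and 530 nm is measured.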

Vitamin D3 receptor (Homo sapiens), sequence (P11473 whole entry, looked up): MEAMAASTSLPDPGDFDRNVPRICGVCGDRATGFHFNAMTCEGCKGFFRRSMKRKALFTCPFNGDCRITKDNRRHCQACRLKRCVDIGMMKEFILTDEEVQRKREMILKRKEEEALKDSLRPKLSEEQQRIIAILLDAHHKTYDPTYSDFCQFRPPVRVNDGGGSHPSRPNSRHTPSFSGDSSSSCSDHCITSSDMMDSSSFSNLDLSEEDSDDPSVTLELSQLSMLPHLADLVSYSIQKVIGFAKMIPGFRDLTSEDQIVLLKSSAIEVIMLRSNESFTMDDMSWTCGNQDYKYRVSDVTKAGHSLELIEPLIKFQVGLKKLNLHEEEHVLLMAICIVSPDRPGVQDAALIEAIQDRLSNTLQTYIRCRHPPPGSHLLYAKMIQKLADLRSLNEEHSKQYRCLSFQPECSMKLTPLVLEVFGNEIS
Peroxisome proliferator-activated receptor delta (Homo sapiens), sequence (Q03181 whole entry, looked up): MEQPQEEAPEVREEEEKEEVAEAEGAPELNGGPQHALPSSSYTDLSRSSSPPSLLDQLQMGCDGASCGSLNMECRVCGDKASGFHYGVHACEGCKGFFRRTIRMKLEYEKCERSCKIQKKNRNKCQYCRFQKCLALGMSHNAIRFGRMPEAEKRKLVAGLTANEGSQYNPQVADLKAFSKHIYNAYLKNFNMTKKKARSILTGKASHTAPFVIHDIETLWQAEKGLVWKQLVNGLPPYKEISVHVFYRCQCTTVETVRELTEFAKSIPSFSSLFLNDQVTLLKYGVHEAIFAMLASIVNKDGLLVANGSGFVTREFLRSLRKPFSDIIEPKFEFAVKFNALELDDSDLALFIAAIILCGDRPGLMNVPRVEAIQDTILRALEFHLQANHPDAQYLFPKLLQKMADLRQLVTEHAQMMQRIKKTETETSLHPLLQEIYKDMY
Bile acid receptor (Homo sapiens), sequence (Q96RI1 whole entry, looked up): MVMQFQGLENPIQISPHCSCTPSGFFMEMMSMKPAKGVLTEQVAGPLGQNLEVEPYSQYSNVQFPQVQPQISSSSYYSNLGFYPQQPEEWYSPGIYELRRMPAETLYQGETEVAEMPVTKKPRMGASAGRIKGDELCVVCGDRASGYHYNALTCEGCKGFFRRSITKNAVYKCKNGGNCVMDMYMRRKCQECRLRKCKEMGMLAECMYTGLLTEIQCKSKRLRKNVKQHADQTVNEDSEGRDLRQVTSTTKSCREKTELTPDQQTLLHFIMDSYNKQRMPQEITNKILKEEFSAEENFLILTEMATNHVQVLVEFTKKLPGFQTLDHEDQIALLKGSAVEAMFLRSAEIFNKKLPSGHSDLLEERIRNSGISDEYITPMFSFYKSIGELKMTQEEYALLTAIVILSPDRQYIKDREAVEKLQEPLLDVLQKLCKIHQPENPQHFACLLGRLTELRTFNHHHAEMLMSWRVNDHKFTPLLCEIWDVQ

Structure (SMILES)	Potency [1]	Potency [2]	Potency [3]	Potency [4]	Potency [5]	Potency [6]	Potency [7]	Potency [8]	Potency [9]	Potency [10]	Potency [11]	Potency [12]	Potency [13]	Potency [14]	Potency [15]	Potency [16]	Potency [17]	Potency [18]	Potency [19]	Potency [20]
O=C(Nc1cccc2c(=O)cc(-c3nn[nH]n3)oc12)c1ccc(OCCCCc2ccccc2)cc1	inactive	inactive	inactive	inactive	inactive	inactive	inactive	–	–	–	–	–	–	–	–	–	–	–	–	–
CCOC(=O)c1ccc(OCCN2C[C@H](O)[C@@H](O)[C@H](O)[C@H]2CO)cc1	inactive	–	inactive	inactive	inactive	–	inactive	inactive	inactive	inactive	inactive	inactive	inactive	inactive	inactive	inactive	inactive	–	–	–
O=C(Cn1ccnc1[N+](=O)[O-])NCCO	–	inactive	inactive	inactive	inactive	–	inactive	inactive	inactive	inactive	inactive	inactive	inactive	inactive	inactive	inactive	inactive	inactive	inactive	–
O=[N+]([O-])c1ccc(Nc2ccc(Nc3ccccc3)c(S(=O)(=O)O)c2)c([N+](=O)[O-])c1	inactive	–	inactive	inactive	inactive	inactive	inactive	inactive	–	inactive	inactive	–	inactive	inactive	–	–	–	–	–	–
O=C1C(=O)c2ccccc2C(O)=C1C1CCC(c2ccc(Cl)cc2)CC1 (centres undefined)	–	–	–	inactive	inactive	inactive	–	–	inactive	–	–	inactive	–	5.35 µM (active)	7.5 µM (active)	inactive	–	inactive	inactive	–
CC1CC(OC(=O)C(O)c2ccccc2)CC(C)(C)N1C (centres undefined)	inactive	inactive	inactive	inactive	inactive	–	inactive	inactive	–	inactive	–	–	inactive	inactive	inactive	inactive	inactive	–	–	–
COc1ncnc(NS(=O)(=O)c2ccc(N)cc2)c1OC	inactive	inactive	inactive	inactive	–	inactive	inactive	inactive	inactive	inactive	inactive	–	inactive	inactive	inactive	inactive	inactive	–	–	inactive
O=[N+]([O-])c1ccc(O/N=C/c2cc(Br)c(O)c(Br)c2)c([N+](=O)[O-])c1	–	–	–	inactive	inactive	–	–	–	–	inactive	inactive	inactive	inactive	–	6.82 µM (active)	–	–	inactive	inactive	–
NC(=O)c1ccncc1	inactive	inactive	inactive	inactive	–	inactive	inactive	inactive	inactive	–	inactive	–	inactive	inactive	inactive	inactive	inactive	–	–	inactive
COc1cc(C(=O)NCCCCCC(=O)O)cc(OC)c1OC	inactive	–	inactive	inactive	–	inactive	inactive	inactive	inactive	inactive	–	inactive	inactive	inactive	inactive	inactive	inactive	–	–	inactive
Cc1cc(C)c(N)cc1C	inactive	inactive	inactive	inactive	–	inactive	inactive	inactive	inactive	inactive	inactive	inactive	inactive	–	inactive	inactive	inactive	inactive	inactive	inactive
CN1C(=O)N(c2ccccc2Br)Cc2cnc(Nc3ccc4c(c3)OCC(CO)O4)nc21 (centres undefined)	–	–	–	inactive	inactive	–	–	1.1 µM (active)	11 µM (active)	inactive	inactive	13.8 µM (active)	–	–	54.5 µM (active)	inactive	–	–	–	–
C=C1C[C@@]23CC[C@H]4[C@@](C)(CCC[C@@]4(C)C(=O)O[C@@H]4O[C@H](CO)[C@@H](O)[C@H](O)[C@H]4O)[C@@H]2CC[C@]1(O[C@@H]1O[C@H](CO)[C@@H](O)[C@H](O[C@@H]2O[C@H](CO)[C@@H](O)[C@H](O)[C@H]2O)[C@H]1O[C@@H]1O[C@H](CO)[C@@H](O)[C@H](O)[C@H]1O)C3	inactive	inactive	inactive	inactive	–	inactive	inactive	inactive	inactive	inactive	inactive	inactive	inactive	–	inactive	inactive	inactive	inactive	inactive	inactive
CN1C(=O)c2ccccc2C1=O	–	–	–	inactive	inactive	–	inactive	–	–	–	–	–	–	–	–	–	inactive	–	–	–
Cc1ccc(C(C)(C)O)cc1	inactive	inactive	inactive	inactive	–	inactive	inactive	inactive	inactive	inactive	inactive	–	inactive	inactive	inactive	inactive	inactive	–	–	inactive
CC(C)C=O	–	–	inactive	inactive	inactive	–	inactive	inactive	inactive	inactive	inactive	inactive	inactive	inactive	–	inactive	inactive	–	–	–
c1ccc(C[n+]2cccc3ccccc32)cc1	–	inactive	inactive	inactive	inactive	–	inactive	inactive	inactive	inactive	inactive	–	–	–	–	inactive	inactive	inactive	inactive	–
Nc1ccc(N=Nc2ccccc2)c(N)c1	inactive	–	inactive	inactive	inactive	–	–	–	–	inactive	–	–	–	inactive	inactive	inactive	–	inactive	inactive	–
